Screening results as filed in PubChem BioAssay.
ARNT TACC3 PPI: disrupts binding between human ARNT and TACC3; Q9Y6A5; AlphaScreen His-ARNT PAS-B/GST-TACC3 binding, luminescence; TACC3 fragment carries E629A point mutation; inhibition, % at 9.99 µM; 390,000 compounds, 0.66% hits; AID 623870;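 active = mean inhibition of replicates at least 50% and at least half of replicates each reaching 50%; inconclusive = half or more replicates reach 50% but mean below 50%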;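 note: 0% = complete ARNT plus TACC3 wells and 100% = ARNT alone without TACC3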
PvdQ acylase: P. aeruginosa PvdQ acylase inhibition; purified PvdQ acylase, fluorescence plate reader; inhibition, % at 10 µM; 340,000 compounds, 0.063% hits; AID 488965; in the data active = inhibition above about 30%, passing the limit was not always enough; inconclusive = no clear call, values can overlap the other calls;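 note: 0% = vehicle neutral wells and 100% = reference inhibitor wells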
CFTR F508del cor: CFTR F508del correction in bronchial cells; AID 720511; activity (quench increase), % at 7.58 µM; 350,000 compounds, 0.36% hits; CFBE cells, YFP halide quenching; stimulated with forskolin plus potentiator P3; % fluorescence drop versus neutral controls;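 active = mean added fluorescence quench of at least 8% versus neutral control, with both replicates also reaching 8%; inconclusive = only one of the mean or replicate conditions met; inactive = mean below 8% and not both replicates reaching 8%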;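 note: cells transiently co-express mutant CFTR-F508del with the halide-sensitive YFP; corrector assay measuring rescue of mutant channel to the surface after 24 h compound exposure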
ERAP1 inh: blocks human ERAP1 aminopeptidase activity. Q9NZ08. recombinant ERAP1, Leu-AMC fluorescence, 60 min. inhibition, % at 10.7 µM. 340,000 compounds, 0.15% hits. AID 652197;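 active = mean replicate inhibition of at least 30%, or all replicates individually reaching that 30% level; inactive = mean below 30% and not every replicate reaching it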;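 note: 0% = neutral control wells and 100% = L-leucinethiol positive control wells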
Target sequence (Q9NZ08 whole entry, looked up): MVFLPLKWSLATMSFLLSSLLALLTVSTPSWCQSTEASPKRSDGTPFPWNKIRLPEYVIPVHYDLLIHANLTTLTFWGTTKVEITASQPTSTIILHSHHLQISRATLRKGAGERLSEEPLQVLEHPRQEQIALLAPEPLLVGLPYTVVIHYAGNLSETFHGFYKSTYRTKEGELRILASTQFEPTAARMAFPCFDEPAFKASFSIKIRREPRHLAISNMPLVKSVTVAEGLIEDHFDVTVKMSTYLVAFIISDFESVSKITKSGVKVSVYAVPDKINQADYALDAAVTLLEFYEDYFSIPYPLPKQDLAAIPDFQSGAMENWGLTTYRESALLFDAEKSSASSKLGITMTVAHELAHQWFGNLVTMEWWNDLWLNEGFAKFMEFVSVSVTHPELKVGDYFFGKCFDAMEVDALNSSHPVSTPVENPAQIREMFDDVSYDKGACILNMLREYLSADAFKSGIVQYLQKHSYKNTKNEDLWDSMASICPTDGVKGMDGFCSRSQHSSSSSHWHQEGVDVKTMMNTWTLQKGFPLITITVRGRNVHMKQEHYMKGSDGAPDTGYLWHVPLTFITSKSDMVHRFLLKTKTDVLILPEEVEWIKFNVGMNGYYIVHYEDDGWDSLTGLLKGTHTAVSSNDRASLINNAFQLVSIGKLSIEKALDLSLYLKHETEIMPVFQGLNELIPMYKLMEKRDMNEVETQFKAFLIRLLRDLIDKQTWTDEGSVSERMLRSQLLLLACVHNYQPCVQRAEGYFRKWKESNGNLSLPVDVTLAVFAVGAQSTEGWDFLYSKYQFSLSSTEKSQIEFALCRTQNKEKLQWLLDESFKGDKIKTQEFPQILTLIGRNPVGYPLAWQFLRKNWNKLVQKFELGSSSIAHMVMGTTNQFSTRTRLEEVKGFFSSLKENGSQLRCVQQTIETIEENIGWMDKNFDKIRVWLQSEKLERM
rRNA inh HTS: inhibitors of bacterial rRNA selective over humanized ribosomes. E. coli WT GFP vs humanized-ribosome RFP mutants, fluorescence, 24 h; stronger effect = lower value; DMSO median 0, no signal -100. GFP signal change (wild-type ribosome), % (concentration not given with the values). 350,000 compounds, 1.6% hits;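 active = significant combined selectivity score with lowered wild-type GFP, culture density cut under 30%, mutant RFP and density less affected; inactive = any of these conditions unmet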
AID977621: growth inhibition of wild-type GFP E. coli, dose response, H69 mutant RFP, cherry-pick. shares compounds with rRNA inh HTS. E. coli wild-type GFP strain growth, fluorescence, 24 h. activity change, negative = inhibition at 50 µM. 1,900 tested, under 10 active. AID 977621;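 active = Wild-type ribosome reporter drop at least double the humanized mutant ribosome reporter drop, growth loss under a set limit; inconclusive = no clear call, values can overlap the other calls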;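 note: wild-type GFP and H69 mutant RFP strains grown together 50/50 in each well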
AID977628: E. coli growth inhibition, wild-type GFP versus h24 humanized RFP strain, dose response, h24 mutant RFP vs wild-type GFP, cherry-pick. AID 977628. shares compounds with rRNA inh HTS. activity change, negative = inhibition at 50 µM. 1,900 tested, under 10 active. E. coli WT GFP strain growth, fluorescence, 24 h;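 active = compound lowering the normal-ribosome reporter at least twice as much as the humanized-ribosome reporter, growth loss under a set limit; inconclusive = no clear call, values can overlap the other calls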;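 note: wild-type GFP and h24 humanized RFP strains co-cultured 1 to 1 per well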
Starred values were filed as active, the others as inactive. This is a sample that favours compounds with a hit; in the whole collection about 2.1% have one here.

Screening COC(=O)c1ccc(OCC(=O)c2ccccc2OC)cc1 returned ARNT TACC3 PPI -3, PvdQ acylase -5, ERAP1 inh 3, rRNA inh HTS -23*, AID977621 3.2 and AID977628 -7.
`CCOC(=O)CCc1c(C)c2ccc(OCC(=O)OC(C)C)cc2oc1=O` gave ARNT TACC3 PPI 3 and PvdQ acylase 6.
`COCc1c(C#N)c(NCCc2ccc(F)cc2)nc(C)c1[N+](=O)[O-]` gave ARNT TACC3 PPI 3, PvdQ acylase 2, ERAP1 inh 1, rRNA inh HTS -17*, AID977621 -13 and AID977628 -12.
`COc1ccc(-c2nc(C(N)=O)c3[nH]c(=O)n(-c4cccc(Cl)c4)c3n2)cc1OC` gave ARNT TACC3 PPI 4 and PvdQ acylase -3.
Screening COC(=O)c1ccc2nc(-c3ccc(F)cc3)c(Cc3cccc(F)c3)n2c1 returned CFTR F508del cor 3, ERAP1 inh -1, rRNA inh HTS -24*, AID977621 -3.1 and AID977628 -6.
For COc1cc(C2CC(=O)Oc3cc(C)cc(C)c32)cc(OC)c1OC (stereo not given) the results were PvdQ acylase 17, CFTR F508del cor -1, rRNA inh HTS -22* and AID977628 -11.
For COc1ccc(OCc2cc(C(=O)N3CCCCCCC3)no2)c(Cl)c1 the results were ARNT TACC3 PPI -1, PvdQ acylase -10, CFTR F508del cor 2, ERAP1 inh 1 and rRNA inh HTS -44.
For Cc1ccccc1-c1ccccc1[C@H]1[C@@H](CO)N(C(=O)c2ccc(F)cc2)[C@H]1C#N the results were CFTR F508del cor -5, ERAP1 inh 0 and rRNA inh HTS -3.
`N#Cc1ccsc1NC(=O)c1ccc2ncsc2c1` gave ERAP1 inh -7.
For Cc1ccccc1-c1ccc(C2[C@@H]3CN(Cc4cocn4)C[C@H]2N3)cc1 (stereo not given in full) the results were CFTR F508del cor 1 and rRNA inh HTS 5.
For C[C@@H]1CCCCO[C@@H](CN(C)C(=O)CCCN(C)C)[C@H](C)CN([C@H](C)CO)C(=O)c2cc(NC(=O)Nc3cccc4ccccc34)ccc2O1 the results were ARNT TACC3 PPI 10, CFTR F508del cor 0, ERAP1 inh 2, rRNA inh HTS 0, AID977621 -5.5 and AID977628 inconclusive.
Screening COCCNC(=O)C1CCCN(C(=O)c2ccc(OC)c(F)c2)CC1 (stereo not given) returned CFTR F508del cor 2 and ERAP1 inh 3.
Screening O=C(N/N=C/c1ccccn1)C1CC1 returned ARNT TACC3 PPI -12 and PvdQ acylase -9.
For Cc1csc(SCc2nc3scc(-c4ccccc4)c3c(=O)[nH]2)n1 the results were ARNT TACC3 PPI 0, PvdQ acylase -11, CFTR F508del cor -1, ERAP1 inh -2, rRNA inh HTS -24*, AID977621 0.6 and AID977628 -8.5.
For CC1(C)C(=O)Nc2ccccc2N1C(=O)COC(=O)c1ccc([N+](=O)[O-])o1 the results were ARNT TACC3 PPI -6, PvdQ acylase 11, CFTR F508del cor 0, ERAP1 inh 3 and rRNA inh HTS 27.
Screening N#Cc1ccc(C(=O)NCC2CCN(C(=O)C(=O)c3cccs3)CC2)cc1 returned CFTR F508del cor 4, ERAP1 inh -1 and rRNA inh HTS 3.
`O=C(COC(=O)c1cccc(S(=O)(=O)N2CCCCC2)c1)NCc1cccc(Cl)c1` gave CFTR F508del cor -2, ERAP1 inh 1, rRNA inh HTS -15* and AID977628 2.4.
`O=C(NCCC1=CCCCC1)c1ccc(Cl)c(S(=O)(=O)Nc2ccccc2)c1` gave ARNT TACC3 PPI -25, PvdQ acylase -7, CFTR F508del cor 4, ERAP1 inh 2, rRNA inh HTS -20* and AID977621 -13.
COc1cc(N2CCC(O)CC2)ccc1Nc1cc(Nc2ccccc2S(=O)(=O)C(C)C)c2cc[nH]c2n1 was read as CFTR F508del cor 2 and rRNA inh HTS -11.
CCNC(=O)C[C@@H]1CC[C@H]2[C@@H](COc3ccc(NC(=O)c4ccc(F)c(F)c4)cc3C(=O)N2C)O1 was read as ARNT TACC3 PPI 0, CFTR F508del cor -1, ERAP1 inh -3 and rRNA inh HTS 2.
`CN(C)CCNc1ncnc2c1sc1nc(N3CCCC3)c3c(c12)CC(C)(C)OC3` gave ARNT TACC3 PPI 11, PvdQ acylase -10, CFTR F508del cor 6, ERAP1 inh 0, rRNA inh HTS -21* and AID977628 -5.3.
`O=C(NCC1CCCO1)c1onc(CSc2cccc(Cl)c2)c1C(=O)O` (stereo not given) gave ARNT TACC3 PPI -7, PvdQ acylase 13, CFTR F508del cor 0, ERAP1 inh 0 and rRNA inh HTS -7.
`COc1cc2c(cc1OC)CN(CC(=O)Nc1ccccc1SC)CC2` gave ARNT TACC3 PPI 2, PvdQ acylase 6, CFTR F508del cor 2, ERAP1 inh 3, rRNA inh HTS -20*, AID977621 0.48 and AID977628 -7.
For COC(=O)c1sc(C(C)(C)C)cc1CS(=O)(=O)c1ccc(Cl)cc1 the results were PvdQ acylase -10, CFTR F508del cor 7, ERAP1 inh 0, rRNA inh HTS -31*, AID977621 1.6 and AID977628 -3.8.
`COC(=O)c1ccc2nc(-c3ccc(OC)c(OC)c3)c(Cc3ccc(C)cc3)n2c1` gave CFTR F508del cor -2, ERAP1 inh -1, rRNA inh HTS -15* and AID977621 -19.
Screening Cn1c(=O)c2c(-c3ccccc3)n(-c3cc([N+](=O)[O-])ccc3N)cc2n(C)c1=O returned CFTR F508del cor -1, ERAP1 inh 13, rRNA inh HTS -14*, AID977621 -26 and AID977628 -21.
For Cc1ccccc1SCC(=O)OCC(=O)Nc1sccc1C(N)=O the results were ARNT TACC3 PPI 5, PvdQ acylase -6, ERAP1 inh -1, rRNA inh HTS -29*, AID977621 -8.3 and AID977628 -0.1.
